For 20 molecules, growth inhibition, inhibition and outcome results are on record in PubChem BioAssay.

Each structure is given as a SMILES string. A number with no mark means an inactive call. For some of these results: Measured potencies and affinities stand elsewhere. Calls of active or inactive are those of the source. Unless noted, how the calls were made is not given here.

A short description of assay [1]: antimalarial activity against Dd2 strain (AID 2302;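 active means growth inhibition above 50% at the single 2 µM test dose, taken to imply half-maximal potency below 2 µM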;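 further: 0% = DMSO untreated growth and 100% = chloroquine plus artemisinin killed control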). To be noted: P. falciparum Dd2 in RBCs, LDH growth readout, 72 h; at 2 µM; hits give high values.
Assay [2] in a line: human hepatoma cell viability loss – ATP luminescence, cytotoxicity control for P. falciparum antimalarial project, primary screen (AID 2303;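 active means inhibition above 50%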;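 further: 0% = DMSO wells and 100% = digitonin-killed cells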). To be noted: HepG2 viability, 24-48 h, at 10 µM, hits give high values.
In assay [3] the target is L-lactate dehydrogenase (Plasmodium falciparum (isolate CDC / Honduras)) (UniProt Q27743). Description: PfLDH activity inhibition – cell lysate, 3D7 strain, counter-screen for P. falciparum growth inhibition project (AID 2304).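 Further: 0% = vehicle and 100% = reference inhibitor.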 To be noted: P. falciparum 3D7 crude extract, LDH APAD/NBT absorbance; at 2 µM; hits give high values.
Sequence of L-lactate dehydrogenase (Plasmodium falciparum (isolate CDC / Honduras)) (Q27743 whole entry, looked up): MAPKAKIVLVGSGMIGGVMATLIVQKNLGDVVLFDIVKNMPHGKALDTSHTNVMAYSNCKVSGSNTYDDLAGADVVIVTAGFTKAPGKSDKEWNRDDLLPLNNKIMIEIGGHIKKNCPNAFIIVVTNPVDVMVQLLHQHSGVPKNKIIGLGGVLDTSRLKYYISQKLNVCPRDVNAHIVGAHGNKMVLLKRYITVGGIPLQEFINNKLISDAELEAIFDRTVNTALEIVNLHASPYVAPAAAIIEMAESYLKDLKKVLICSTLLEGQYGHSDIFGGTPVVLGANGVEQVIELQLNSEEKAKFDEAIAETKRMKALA
Assay [4] can be described thus: inhibition of 3D7 malaria parasite growth – strain 3D7 (AID 2306).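 Further: 0% = DMSO wells and 100% = chloroquine plus artemisinin control wells.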 The settings on record: P. falciparum 3D7 erythrocytic growth, LDH absorbance, 72 h; at 2 µM; hits give high values.
The target in assay [5] is Calcium-dependent protein kinase 1 (Plasmodium falciparum (isolate 3D7)) (UniProt P62344). Description: PfCDPK1 kinase inhibitors, biochemical, TCAMS library (AID 1159585; cut-off not given, nearly all actives have IC50 up to about 0.98 µM;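 further: inhibitors leave more ATP so luminescence rises with inhibition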). The settings on record: recombinant PfCDPK1, Kinase-Glo ATP depletion luminescence. For orientation: Kinase-Glo reads ATP consumption through a luciferase reaction.
Sequence of Calcium-dependent protein kinase 1 (Plasmodium falciparum (isolate 3D7)) (P62344 whole entry, looked up): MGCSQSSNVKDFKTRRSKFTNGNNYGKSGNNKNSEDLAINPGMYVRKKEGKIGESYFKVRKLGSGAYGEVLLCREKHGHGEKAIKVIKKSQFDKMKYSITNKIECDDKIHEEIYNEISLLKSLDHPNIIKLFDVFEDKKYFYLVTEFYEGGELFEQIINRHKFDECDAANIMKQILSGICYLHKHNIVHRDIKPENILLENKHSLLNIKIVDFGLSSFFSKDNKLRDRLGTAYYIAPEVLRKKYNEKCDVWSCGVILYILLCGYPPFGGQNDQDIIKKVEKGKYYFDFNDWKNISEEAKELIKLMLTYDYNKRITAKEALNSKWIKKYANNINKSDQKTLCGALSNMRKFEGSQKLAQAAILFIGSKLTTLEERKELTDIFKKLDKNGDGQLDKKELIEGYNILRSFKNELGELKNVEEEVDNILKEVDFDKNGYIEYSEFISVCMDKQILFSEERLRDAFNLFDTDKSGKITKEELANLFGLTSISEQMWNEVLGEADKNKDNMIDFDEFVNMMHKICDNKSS
In assay [6] the target is Plasmodium falciparum protein kinase 6 (PK6, PF3D7_1337100) (UniProt Q8IDW1). Description: PfPK6 kinase inhibitors, biochemical, TCAMS library (AID 1159586). The settings on record: recombinant PfPK6, Kinase-Glo ATP depletion luminescence.
Sequence of Plasmodium falciparum protein kinase 6 (PK6, PF3D7_1337100) (Q8IDW1 1-305): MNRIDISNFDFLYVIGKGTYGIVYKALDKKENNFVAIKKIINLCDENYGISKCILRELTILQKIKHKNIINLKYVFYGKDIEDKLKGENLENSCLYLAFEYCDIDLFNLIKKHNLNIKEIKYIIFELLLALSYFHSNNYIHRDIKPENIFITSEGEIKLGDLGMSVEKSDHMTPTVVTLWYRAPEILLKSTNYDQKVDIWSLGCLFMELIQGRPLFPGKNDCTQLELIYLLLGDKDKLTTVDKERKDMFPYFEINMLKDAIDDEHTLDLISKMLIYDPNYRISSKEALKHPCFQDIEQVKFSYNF
Assay [7] deals with Protein kinase 7 (PK7), Plasmodium falciparum 3D7 (PF3D7_0213400) (UniProt Q7YTF7). In words: inhibition of Plasmodium PK7 catalytic activity – biochemical, TCAMS antimalarial set, Kinase-Glo luminescence (AID 1159587). To be noted: recombinant PfPK7, Kinase-Glo ATP depletion luminescence.
Sequence of Protein kinase 7 (PK7), Plasmodium falciparum 3D7 (PF3D7_0213400) (Q7YTF7 1-343): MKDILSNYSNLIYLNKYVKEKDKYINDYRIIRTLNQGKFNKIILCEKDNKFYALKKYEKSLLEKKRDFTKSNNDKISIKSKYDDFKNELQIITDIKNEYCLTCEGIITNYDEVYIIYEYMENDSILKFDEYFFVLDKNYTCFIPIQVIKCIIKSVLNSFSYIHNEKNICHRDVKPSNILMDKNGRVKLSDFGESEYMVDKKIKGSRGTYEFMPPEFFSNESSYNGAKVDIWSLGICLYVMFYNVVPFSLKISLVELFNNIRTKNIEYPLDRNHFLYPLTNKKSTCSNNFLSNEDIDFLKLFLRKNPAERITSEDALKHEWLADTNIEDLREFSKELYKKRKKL
Assay [8] addresses Calcium-dependent protein kinase 4 (Plasmodium falciparum (isolate 3D7)) (UniProt Q8IBS5). Description: PfCDPK4 kinase inhibitors, biochemical, TCAMS library (AID 1159588; cut-off not given, nearly all actives have IC50 up to about 0.91 µM). To be noted: recombinant PfCDPK4, Kinase-Glo ATP depletion luminescence.

Sequence of Calcium-dependent protein kinase 4 (Plasmodium falciparum (isolate 3D7)) (Q8IBS5 whole entry, looked up): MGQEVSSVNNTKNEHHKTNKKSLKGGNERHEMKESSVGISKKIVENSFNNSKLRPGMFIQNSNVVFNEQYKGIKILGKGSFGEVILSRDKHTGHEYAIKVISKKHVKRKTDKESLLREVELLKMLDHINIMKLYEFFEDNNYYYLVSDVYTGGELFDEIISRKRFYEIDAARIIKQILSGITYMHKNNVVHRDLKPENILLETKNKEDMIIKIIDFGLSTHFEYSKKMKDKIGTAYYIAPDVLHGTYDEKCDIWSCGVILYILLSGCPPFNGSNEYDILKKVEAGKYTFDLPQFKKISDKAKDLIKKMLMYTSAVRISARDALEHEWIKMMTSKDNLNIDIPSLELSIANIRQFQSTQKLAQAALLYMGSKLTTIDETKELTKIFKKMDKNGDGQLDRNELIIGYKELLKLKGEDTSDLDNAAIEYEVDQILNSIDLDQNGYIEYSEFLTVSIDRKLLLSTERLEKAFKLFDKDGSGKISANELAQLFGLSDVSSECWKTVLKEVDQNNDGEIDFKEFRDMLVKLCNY

On to `CCCCCCCN(Cc1ccc(OC(C)(C)C(=O)OCC)cc1)C(=O)Nc1ccccc1OCC`, for which the growth inhibition in assay [1] is 94% (active); in assay [4] it was 93% (active). The inhibition (in general, the drop in the measured response relative to a control, in per cent) in assay [2] was -5%; in assay [3], -3%. In addition, the outcome in assay [5], in assay [6], in assay [7] and in assay [8] was inactive.
With `COc1cc(Nc2ccnc3ccc(C(F)(F)F)cc23)cc(OC)c1OC`, the growth inhibition is 100% (active) in assay [1] and 101% (active) in assay [4]. The inhibition was 15% in assay [2] and 1% in assay [3]. Moreover, the result in assay [5], in assay [6], in assay [7] and in assay [8] was inactive.
`Cc1c[nH]c2cc(/C=C/C(=O)NC3CCC(CCN4CCc5ccc(C#N)cc5CC4)CC3)ccc12` (stereo not given): the values for the growth inhibition in assay [1] and in assay [4] were 59% (active) and 95% (active), respectively. The inhibition in assay [2] is -1%; in assay [3] it was -2%. For the same molecule, the outcome in assay [5], in assay [6], in assay [7] and in assay [8] was inactive.
As for `CCc1cn2c3c(cc(C(=O)N[C@@H](Cc4cccc(Cl)c4)[C@H](O)CNC4CC4)cc13)N(C)S(=O)(=O)CC2`, the growth inhibition in assay [1] and in assay [4] was 98% (active) throughout. Moreover, the inhibition in assay [2] was 10%; in assay [3], -1%. Moreover, the result in assay [5], in assay [6], in assay [7] and in assay [8] was inactive.
`CC(C)COc1ccc(Cl)cc1Cc1nc(-c2nc3ccc(CN(C)C)cc3[nH]2)co1`: the growth inhibition in assay [1] is 87% (active); in assay [4], 97% (active). The results for the inhibition in assay [2] and in assay [3] were 14% and 5%, respectively. The outcome in assay [5], in assay [6], in assay [7] and in assay [8] was inactive.
Turning to `CN1CCCc2ccc(NC(=O)c3cc(-c4ccc(Cl)cc4)cs3)cc2C1`, the growth inhibition is 40% in assay [1] and 94% (active) in assay [4]. The inhibition in assay [2] was 35%; in assay [3], -2%. Also, the result in assay [5], in assay [6], in assay [7] and in assay [8] was inactive.
As for `COc1cc2nc(N3CCN(C(=O)c4c(Cl)nsc4-c4ccccc4Cl)CC3)nc(N)c2cc1OC`, the growth inhibition is 101% (active) in assay [1] and 100% (active) in assay [4]. The inhibition was 57% (active) in assay [2] and -6% in assay [3]. Besides, the result in assay [5], in assay [6], in assay [7] and in assay [8] was inactive.
On to `CCCC[C@H](NC(=O)O[C@H](COc1ccc(OCc2ccccc2)cc1)C(C)(C)C)C(=O)C(=O)Nc1ccn[nH]1`, for which the growth inhibition is 71% (active) in assay [1] and 88% (active) in assay [4]. Also, the inhibition was 21% in assay [2] and -1% in assay [3]. Also, the result in assay [5], in assay [6], in assay [7] and in assay [8] was inactive.
As to `O=C(Nc1ccc(N2CCN(Cc3c[nH]c4cc(F)ccc34)CC2)cc1)c1ccccc1-c1ccc(C(F)(F)F)cc1`, the growth inhibition in assay [1] is 7%; in assay [4], 85% (active). Besides, the inhibition in assay [2] was 20%; in assay [3], 9%. In addition, the result in assay [5], in assay [6], in assay [7] and in assay [8] was inactive.
`O=C(Nc1ccc(C(=O)Nc2cccc(C3=NCCN3)c2)cc1)Nc1ccc(C2=NCCN2)cc1`: the growth inhibition in assay [1] was 98% (active); in assay [4], 96% (active). In addition, the inhibition is -16% in assay [2] and -4% in assay [3]. Besides, the outcome in assay [5], in assay [6], in assay [7] and in assay [8] was inactive.
`Cn1nccc1C(=O)NCCNCc1cccc(-c2csc(-c3nc4ccccc4[nH]3)c2)c1`: the figures for the growth inhibition in assay [1] and in assay [4] were 2% and 101% (active), respectively. Further, the inhibition in assay [2] is 30%; in assay [3], 0%. For the same molecule, the result in assay [5], in assay [6], in assay [7] and in assay [8] was inactive.
On to `Cc1ccc(-c2ccc(NC(=O)N3CCc4cc(Br)c(N5CCN(C)CC5)cc43)cc2)cn1`, for which the growth inhibition in assay [1] was 16%; in assay [4], 80% (active). The results for the inhibition in assay [2] and in assay [3] were 86% (active) and -3%, respectively. Besides, the outcome in assay [5], in assay [6], in assay [7] and in assay [8] was inactive.
In the case of `COC(=O)c1c(C#N)c(OC)cc(O)c1CSC[C@@H](CN1CCCCC1)Nc1nc(-c2ccc([N+](=O)[O-])cc2)cs1`, the figures for the growth inhibition in assay [1] and in assay [4] were 77% (active) and 101% (active), respectively. The inhibition in assay [2] was 8%; in assay [3] it was -3%. The outcome in assay [5], in assay [6], in assay [7] and in assay [8] was inactive.
Turning to `COc1cccc(-c2ccc(O)c(CNCCc3cccc(F)c3)c2)n1`, the growth inhibition in assay [1] was 67% (active); in assay [4] it was 96% (active). For the same molecule, the values for the inhibition in assay [2] and in assay [3] were -14% and 0%, respectively. For the same molecule, the outcome in assay [5], in assay [6], in assay [7] and in assay [8] was inactive.
Take `CN(C)CCNCc1ccc(-c2ccc3c(Nc4ccc(F)cc4Cl)ccnc3c2)o1`: the growth inhibition in assay [1] and in assay [4] was 100% (active) throughout. Besides, the inhibition in assay [2] is 31%; in assay [3], -9%. Also, the outcome in assay [5], in assay [6], in assay [7] and in assay [8] was inactive.
On to `COc1ccc(-c2nc(NC(=O)COc3ccc(C(C)=O)cc3)sc2C)cc1`, for which the growth inhibition in assay [1] was 58% (active); in assay [4], 98% (active). In addition, the inhibition in assay [2] was -2%; in assay [3], 2%. Also, the outcome in assay [5], in assay [6], in assay [7] and in assay [8] was inactive.
In the case of `CCCCC(CC)CN1C(=O)C(c2ccccc2)(c2ccccc2)N=C1N` (stereo not given), the growth inhibition was 98% (active) in assay [1] and 94% (active) in assay [4]. Besides, the inhibition in assay [2] was 32%; in assay [3], 4%. The outcome in assay [5], in assay [6], in assay [7] and in assay [8] was inactive.
In the case of `CNCCCNCc1ccc(-c2ccc(F)c(Cl)c2)o1`, the growth inhibition in assay [1] is 12%; in assay [4], 100% (active). For the same molecule, the inhibition in assay [2] was 22%; in assay [3], 0%. For the same molecule, the outcome in assay [5], in assay [6], in assay [7] and in assay [8] was inactive.
For the molecule `CCCc1cc(N2CCC(N3CCCC3)CC2)nc(Nc2ccc(Cl)cc2)n1`, the growth inhibition in assay [1] was 9%; in assay [4] it was 96% (active). The results for the inhibition in assay [2] and in assay [3] were 29% and -2%, respectively. In addition, the outcome in assay [5], in assay [6], in assay [7] and in assay [8] was inactive.
As for `CCCCOC(=O)C1=C(C)NC2=C(C(=O)CCC2)C1c1ccc(OC)c(Br)c1` (stereo not given), the growth inhibition was 87% (active) in assay [1] and 93% (active) in assay [4]. Moreover, the inhibition in assay [2] was 5%; in assay [3], -4%. Besides, the result in assay [5], in assay [6], in assay [7] and in assay [8] was inactive.
